The target in assay [1] is Cellular tumor antigen p53 (Homo sapiens) (UniProt P04637). In words: Primary qHTS for small molecule compounds that upregulate eGFP-tagged delta133p53alpha (in N-terminal) cells. (AID 2060322). Further: nearly all actives have a fitted effect of over 75% in size. Further: potency means the concentration at half of the fitted maximal effect.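 On activation: cells pre-induced with doxycycline then dosed without doxycycline; 0% = DMSO vehicle and 100% = reference activator.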 To be noted: NCI-H358 eGFP-delta133p53alpha fluorescence, 24 h; activation: hits give high values. The method in brief:
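NCI-H358 cells pre-induced 24 h with 10 ng/ml doxycycline for eGFP-delta133p53alpha, plated dox-free and exposed 24 h at 37C to titrated compounds. Fixed, Hoechst-stained; gated GFP peak intensity by laser scanning cytometry, normalized to DMSO (0%) and 57.5 uM 5-azacytidine (100%).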

Assay [2] deals with Aldehyde dehydrogenase, mitochondrial (Homo sapiens) (UniProt P05091). In words: qHTS for Inhibitors of the Aldehyde Dehydrogenase Family (ALDH2) Primary screen (AID 2061308).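 Further: plate controls were vehicle for no effect and reference inhibitor for full effect; nearly all actives have a fitted effect of over 55% in size.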 Conditions: ALDH2 enzyme inhibition qHTS, 1536-well; series mostly up to 56 µM.
For assay [3], the target named is Retinaldehyde dehydrogenase 3 (Homo sapiens) (UniProt P47895). In words: qHTS for Inhibitors of the Aldehyde Dehydrogenase Family (ALDH1A3) Primary screen (AID 2061315).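 Further: plate controls were DMSO vehicle for no effect and reference inhibitor for full effect.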 Conditions: ALDH inhibition qHTS; series mostly up to 56 µM.

Where “and” joins values, the source holds several entries; their conditions need not be identical. Equal values may be shown once. Results filed as inconclusive are left out. Values without a mark were called inactive. Calls of active or inactive are those of the source. The call rests on the fitted dose curve; in most records, active means well fitted curve in the direction sought with a large enough effect; inconclusive means small, poorly fitted or top-dose-only effect, or another doubt; inactive means no such curve, though single readings can be large; an effect the other way counts as inactive or inconclusive.

The text below walks through data of PubChem BioAssay (NCATS).

Chain of Cellular tumor antigen p53 (Homo sapiens) (P04637 whole entry, looked up): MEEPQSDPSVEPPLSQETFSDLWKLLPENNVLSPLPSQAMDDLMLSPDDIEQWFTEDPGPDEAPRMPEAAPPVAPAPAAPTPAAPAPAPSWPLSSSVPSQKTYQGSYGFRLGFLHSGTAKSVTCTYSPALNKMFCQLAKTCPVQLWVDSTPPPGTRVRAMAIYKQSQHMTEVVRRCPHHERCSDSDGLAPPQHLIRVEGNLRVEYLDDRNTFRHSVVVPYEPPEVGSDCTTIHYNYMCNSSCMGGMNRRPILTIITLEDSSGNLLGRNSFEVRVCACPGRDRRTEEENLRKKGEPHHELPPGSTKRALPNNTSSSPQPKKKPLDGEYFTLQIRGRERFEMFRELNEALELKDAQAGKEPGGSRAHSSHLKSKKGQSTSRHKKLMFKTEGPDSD

As for `C=C1C(=O)O[C@@H]2C/C(C)=C\C(=O)/C=C(\C)[C@@H](OC(=O)/C(C)=C\C)[C@H](O)[C@@H]12`, in assay [1], the Potency is 5.88 µM (active). Also, the Potency result in assay [2] and in assay [3] was “inactive” in each case.

With `CN(C)C(=O)CNC(=O)Cc1ccccc1`, the activation in assay [1] is 5.02%. For the same compound, the Potency result in assay [2] and in assay [3] was “inactive” throughout.

In the case of `CC1=CC(=O)[C@]2(O[C@@H]3O[C@@H](C)[C@H](O)[C@@H](O)[C@H]3O)C=CO[C@@H](O[C@@H]3O[C@H](CO)[C@@H](O)[C@H](O)[C@H]3O)[C@H]12`, the activation in assay [1] is -18.3%. For the same compound, the Potency result in assay [2] and in assay [3] was “inactive” in each case.

Take `C[C@H]1[C@H](C)CC[C@]2(C(=O)O)CC[C@]3(C)C(=CCC4[C@@]5(C)C[C@@H](O)[C@H](O)C(C)(C)C5CC[C@]43C)[C@H]12` (stereo partly specified): in assay [1], the activation is -9.16%. Also, the Potency entry in assay [2] and in assay [3] was “inactive” throughout.

With `COC(=O)C[C@@H]1C(C(=O)O)=CO[C@@H](O[C@@H]2O[C@H](CO)[C@@H](O)[C@H](O)[C@H]2O)/C1=C\COC(=O)/C=C\c1ccccc1`, in assay [1], the activation is 26%. The Potency entry in assay [2] and in assay [3] was “inactive” throughout.

Regarding `CC(=O)/C=C/[C@H]1[C@](C)(O)[C@@H](O)[C@H](OC(C)=O)C2C(C)(C)CCC[C@@]21C` (stereo partly specified), the activation in assay [1] is -2.68%. Moreover, the Potency result in assay [2] and in assay [3] was “inactive” throughout.

`COc1ccc2c(c1)C(C(=O)N(Cc1ccc(N(C)C)cc1)c1ccc(C(C)C)cc1)CCC2` (stereo unspecified): the activation in assay [1] was 1%. For the same compound, the Potency entry in assay [2] and in assay [3] was “inactive” each time.

Take `CC(=O)O[C@@H](C[C@@H]1C=C(C)C(=O)O1)[C@H](C)[C@H]1CCC2[C@@]3(C)CC[C@H](O[C@@H]4O[C@H](CO)[C@@H](O)[C@H](O)[C@H]4O[C@@H]4O[C@@H](C)[C@H](O)[C@@H](O)[C@H]4O)C(C)(C)C3CC[C@@]2(C)[C@@]12COC(=O)C2` (stereo partly specified): the activation in assay [1] is 1.79%. The Potency entry in assay [2] and in assay [3] was “inactive” in each case.

`C[C@@H]1O[C@@H](O[C@H]2[C@H](O[C@H]3[C@H](O[C@H]4CC[C@@]5(C)C(CC[C@]6(C)C5CC=C5[C@@H]7CC(C)(C)C[C@@H](O)[C@]7(C)CC[C@]56C)[C@@]4(C)CO)O[C@H](C(=O)O)[C@@H](O)[C@@H]3O)OC[C@H](O)[C@@H]2O)[C@H](O)[C@H](O)[C@H]1O` (stereo partly specified): the activation in assay [1] is 3.82%. Further, the Potency result in assay [2] and in assay [3] was “inactive” throughout.

Turning to `COC1CCCC/C(C)=C/C2C=C(C)C(C)C3C(CC(C)C)NC(=O)C23C(=O)C1` (stereo unspecified), the activation in assay [1] was -5.34%. Besides, the Potency result in assay [2] and in assay [3] was “inactive” throughout.

`FC(F)(F)c1ccc(Nc2nc3ccc(Oc4ccnc(-c5ncc(C(F)(F)F)[nH]5)c4)cc3[nH]2)cc1`: the activation in assay [1] was -7.84% and 12.4%. In addition, the Potency result in assay [2] and in assay [3] was “inactive” each time.

Regarding `CC(=O)c1cc(C(=O)N[C@@H](C)Cn2ccc(-c3ccc(C#N)c(Cl)c3)n2)[nH]n1`, the activation in assay [1] was 18.3%. Also, the Potency entry in assay [2] and in assay [3] was “inactive” in each case.

On to `C=C1CC23CC(=O)C4C(CO)(CO)CCCC4(C)C2CCC1C3` (stereo unspecified), for which the activation in assay [1] was -3.05%. Further, the Potency entry in assay [2] and in assay [3] was “inactive” in each case.

Consider `C=C1CC/C=C(/CO)C(=O)C[C@@H]2[C@@H]1CC2(C)C`, for which the activation in assay [1] is 7.14%. For the same compound, the Potency result in assay [2] and in assay [3] was “inactive” throughout.

With `O=C1CCC(=O)N(O)CCCCCNC(=O)CCC(=O)N(O)CCOCCNC(=O)CCC(=O)N(O)CCCCCN1`, the activation in assay [1] was -16.8%. For the same compound, the Potency entry in assay [2] and in assay [3] was “inactive” throughout.

As to `O=C(Nc1cccc([N+](=O)[O-])c1)c1cccc(S(=O)(=O)N2CCCCCC2)c1`, in assay [1], the activation is 1.67%. In addition, the Potency entry in assay [2] and in assay [3] was “inactive” throughout.

Regarding `C/C=C/C=C/C=C/C(=O)O[C@@H]1[C@@H](OC)C2=C(C(=O)N(C(C)C(=O)O)C2)[C@@]2(C)CCCC(C)(C)[C@H]12` (stereo partly specified), the activation in assay [1] is -2.68%. Also, the Potency entry in assay [2] and in assay [3] was “inactive” in each case.

Take `CC1(C)CC=C(c2cnc3ccccc3c2)c2cc(C(=O)Nc3ccc(C(=O)O)cc3)ccc21`: the activation in assay [1] is 3.34%. In addition, the Potency entry in assay [2] and in assay [3] was “inactive” throughout.

For `O=C(O)CCc1cccc(O[C@@H]2O[C@H](CO)[C@@H](O)[C@H](O)[C@H]2O)c1O`, in assay [1], the activation was -6.87%. The Potency entry in assay [2] and in assay [3] was “inactive” each time.

Consider `CCC(C)/C=C(C)/C=C/C1=CC2=C(Cl)C(=O)C(C)(OC(C)=O)C(=O)C2=CN1C(CC(=O)O)C(=O)O` (stereo unspecified), for which the activation in assay [1] was 9.82%. Moreover, the Potency entry in assay [2] and in assay [3] was “inactive” in each case.

For the compound `C/C1=C\CC[C@H](C)CCO[C@@H]2O[C@H](CO[C@@H]3OC[C@](O)(COC1=O)[C@H]3O)[C@@H](O)[C@H](O)[C@H]2O`, the activation in assay [1] was 18.8%. For the same compound, the Potency result in assay [2] and in assay [3] was “inactive” throughout.

As to `CC1=C2C(=O)O[C@@H](c3ccoc3)[C@]2(C)CCC1`, the activation in assay [1] was -11.6% and -7%. Further, the Potency entry in assay [2] and in assay [3] was “inactive” in each case.
